Measured values from the supplement of paper PMC6555819.

Each sequence was assayed on PPARg:RXRa IVT, anti-PPARg (NR concentration 270 nM, RXRa partner concentration 90 nM) (assay: PBM binding z-score (relative to random genomic background probes); higher = stronger binding; sequences stand for … in GC…GCGATTGACAGCGTAGAATGAAGG).
Outline: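 For binding z-scores, the reference was random background probes on custom Agilent 4×180K protein-binding microarrays. These arrays were incubated 1 h with ligand-free nuclear receptor dimers in PBS pH 7.4, 2% milk, 0.02% Triton X-100, 1 mM DTT, 0.2 mg/mL BSA and 0.4 mg/ml salmon testes DNA. Fluorescence was scanned after antibody detection of each partner (one per run) and regression-normalized.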

| Sequence | PBM binding z-score |
| --- | --- |
| CCTAGTTGGTCAGCAGGTCACACACCGGATATGA | 2.95 |
| TGAAGGAGGTTAAAGATCAGGGAACGTGGCGTCG | 2.36 |
| GCTAGCAGGCCAATTGGGTCACTCAATGACGGGC | 3.11 |
| TCAGACTGGTGAAGGTAACTCAGGTACGCAGTCG | 0.112 |
| CAGCCTAGGTCACGGCCAGTATAGGAGGAACGTT | 4.36 |
| CTCGAAAGGTCGTGCTCAGGTGAGTAAACCAAAC | 1.96 |
| GCTTGAAGATCAAGGTTAAGAAAGACTAAGCTAA | -0.042 |
| CCTAGCAGGCCGGGGTCACTCAAGCATTTCGCTT | 1.7 |
| CAGCCTAGGTCAGGGCCACTATAGGAGGAACGTT | 1.84 |
| CCGACTGGAGCAAAGGTTACCATACTCAGTACGA | 3.51 |
| TGAATGAGGTTATAAGATCTGGGAACGTTGCAAA | 1.57 |
| GATACAGGGTCAGCTAGAGGCCAGGGTATGGAAA | 2.38 |
| ACACACAGGTGATGAAGGTAACTCAGGCTATCAT | 1.02 |
| AGCTCTAGGTAAAGATAGTTCAGTGAATGCAAAT | 1.19 |
| CCTACTGGGCCAAAAAGGTCAATGATGCCGATAA | 4.64 |
| GCTCGGACGACAAGGTCAGAGCTTTGTCCGTAGA | -0.175 |
| GGAACGAGGGCAAAGTTGATAGCTTCTGTCGACG | 4.11 |
| ATATGTGGGTTACATCCGGGTCATTCAGGCTATG | 6.81 |
| CGAACTAGGTCATTGACAGGACTGTGAATAGTAA | 8.16 |
| TGAATGAGGTTATAAGATTAGGGAACGTTGCAAA | 1.82 |

| Sequence | PBM binding z-score |
| --- | --- |
| GCTAGTTGCTCAGTAAAAGGTCACACACCGGTCG | 1.7 |
| TTACCAAGGTGAGCTGAGGTCGTTAATCCAACTC | 1.7 |
| ACAGACAGGTGAGTGAAGGTAACTCATCTGGACG | 0.393 |
| GCGACTGGGGCATCAGCAGGTTATCATAACTTAA | 3.13 |
| ACTATTAGTTGACTTAGGGTAACCGATACGACGC | 0.626 |
| TCTCGGAGGACAGGAAGGTCAGAGCTTTCCAGAG | 0.389 |
| CTGCCTAGGTCAGGGCCAGTATAGGAGGAACGTT | 1.46 |
| TGAATGAGGTTATAAAATCAGGGAACGTTGCAAA | 1.47 |
| ACAGACAGGTGATGAAGGTGACTCAGGCTATCAT | 0.845 |
| CGACCAAGGTCATAGGAGGTCAGTGAAGACAGAT | 4.52 |
| GTTACAGGGTCAGCTAGAGGCCAGAGTATGGAAA | 2.79 |
| CCTTACGGGTCACTGACAGGTTATACCATTTGGA | 3.72 |
| ATCTCTAGGTAAAGTTCAGTGAGAGATCGATAGA | 2.62 |
| ATCTCTAGGTAACAAATTCAGTGAAAGAGAGGAC | 2.57 |
| CGTCCAAGGTCAAGGTCAGTGTAAGAGACTCGAA | 4.48 |
| CGTACAAGGTCAGAGAGGTCAGTGAATGCCGAGT | 4.39 |
| ACTTACGGGTAAACGAGGTTATAGCACGCGTATA | 1.16 |
| GCTGCTAGGTCAGGTGGGTCAGCTAACGGGTACG | 3.22 |
| CCTACTGTGCCACGAAAGGTCATTGATTCAGTGA | 4.39 |
| CCTGCTAGGTCAATGGTCAGCAAAAGCAGCTCGC | 3.94 |
